Source: PubChem BioAssay (NCI)
The panel holds about 83,000 compounds, 20% with a hit somewhere; the sample as a whole holds those more often.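 The endpoint reported here, percent growth, reads 100 for growth as untreated, 0 for no net growth and -100 for all cells dead.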 Values without a mark were called inactive. Activity calls are given as the source filed them. Rule for the calls: active = growth percent below 10; inactive = the rest.

What was measured:
Assay in all cases: NCI-60 one-dose screen, 48 h (100 = growth as untreated, 0 = no growth, -100 = all killed)
Conditions in all cases: 10 µM unless noted
HCT-15 colon = system: HCT-15 colon
HT29 colon = system: HT29 colon
SNB-75 CNS = system: SNB-75 CNS
SNB-19 CNS = system: SNB-19 CNS
U251 CNS = system: U251 CNS
PC-3 prostate = system: PC-3 prostate
SK-MEL-5 melanoma = system: SK-MEL-5 melanoma
UACC-62 melanoma = system: UACC-62 melanoma
LOX IMVI melanoma = system: LOX IMVI melanoma
SK-MEL-28 melanoma = system: SK-MEL-28 melanoma

Compound | growth (HCT-15 colon) | growth (HT29 colon) | growth (SNB-75 CNS) | growth (SNB-19 CNS) | growth (U251 CNS) | growth (PC-3 prostate) | growth (SK-MEL-5 melanoma) | growth (UACC-62 melanoma) | growth (LOX IMVI melanoma) | growth (SK-MEL-28 melanoma)
CO[C@H]1C[C@@H]2CC[C@@H](C)[C@@](O)(O2)C(=O)C(=O)N2CCCC[C@H]2C(=O)O[C@H]([C@H](C)C[C@@H]2CC[C@@H](OP(C)(C)=O)[C@H](OC)C2)CC(=O)[C@H](C)/C=C(\C)[C@@H](O)[C@@H](OC)C(=O)[C@H](C)C[C@H](C)\C=C/C=C/C=C/1C | 47.6% | 40.3% | 17.6% | 53% | 40.4% | 42.2% | 51.6% | 39.5% | 42.7% | 54.4%
COc1cc(Nc2ncc3c(n2)-c2ccc(Cl)cc2C(c2c(F)cccc2OC)=NC3)ccc1C(=O)O | 37.2% | 40.7% | 91.6% | 74.1% | 51.6% | 60.7% | 67.8% | 64.6% | 35.9% | 84.7%
COc1ccc(C2CC(=O)c3c(O)c(OC)c(OC)c(OC)c3O2)c(O)c1 (stereo not given) | 10.3% | 65.3% | 38.1% | 35.6% | 24.3% | 29% | 20% | 37% | 44.2% | 61.2%
CNC(=O)c1cc(Oc2cccc3nc(Nc4ccc(Oc5ccccc5)cc4)ccc23)ccn1 | 54.7% | 62.5% | 67.8% | 92% | 65.6% | 35.4% | 36.3% | 62.6% | 83% | 77.4%
CNC(=O)c1cccc2cc(Oc3ccnc4cc(OCC5(N)CC5)c(OC)cc34)ccc12 | 57.8% | 34.6% | 26.7% | 67.6% | 66.4% | 66.9% | 76.5% | 82.2% | 46.3% | 87%
C=C1C[C@H](O)[C@H](Br)C(C)(C)[C@@]12CCC(C)=C(Cl)C2 | -4.29% (active) | 3.04% (active) | 52.9% | 40.7% | 20.4% | 16.6% | -60.8% (active) | -11.8% (active) | -5.6% (active) | 30.1%
CN1CCC(COc2cnc(-c3cccc(Cn4nc(-c5cccc(C#N)c5)ccc4=O)c3)nc2)CC1 | 12.4% | -38.5% (active) | 72.9% | 78.2% | 16.4% | 67.8% | 43.2% | 95.1% | 34.2% | -13.2% (active)
CN1CCN(c2nc(NCCNc3ccnc4cc(Cl)ccc34)c3ccccc3n2)CC1 | 16.1% | 0.651% (active) | 74.7% | 34.8% | 9.01% (active) | 30.4% | -97.5% (active) | -55.1% (active) | -56% (active) | -58.5% (active)
COc1ccc2c(CCCc3ccc(Cl)cc3Cl)c3[n+](cc2c1OC)CCc1cc2c(cc1-3)OCO2 | 24.4% | -15.6% (active) | 15.2% | 16.7% | 3.76% (active) | -14.2% (active) | -99.6% (active) | -68.2% (active) | -80.3% (active) | -35.6% (active)
C1=C\COCc2cc(ccc2OCCN2CCCC2)Nc2nccc(n2)-c2cccc(c2)COC/1 | 1.31% (active) | -30.8% (active) | -95.8% (active) | 1.55% (active) | -22.6% (active) | 0.91% (active) | -96.5% (active) | -68.7% (active) | -70.2% (active) | -41.8% (active)
COc1cc2c(Oc3ccc4[nH]c(C)cc4c3F)ncnc2cc1OCCCN1CCCC1 | 99.4% | 83.9% | 50.9% | 88.2% | 63.2% | 103% | 104% | 103% | 85.8% | 95.8%
CC(=O)Nc1cccc(-n2c(=O)n(C3CC3)c(=O)c3c(Nc4ccc(I)cc4F)n(C)c(=O)c(C)c32)c1 | 45.4% | 5.59% (active) | 43% | 48.3% | 39.9% | 63.7% | 32.7% | -6.11% (active) | 14% | -4.75% (active)
Cc1nn(-c2ccccc2)c2c1N=c1s/c(=C\c3cn(-c4ccccc4)nc3-c3ccc(Cl)cc3)c(=O)n1C(C)N2 (stereo not given) | 85.8% | 94.3% | 86.4% | 98.9% | 85.2% | 82.4% | 85% | 106% | 87.6% | 118%
NN1C(=O)CSC1=S | 105% | 83.9% | 95.6% | 116% | 85.6% | 93.4% | 104% | 116% | 98.6% | 115%
FC(F)c1nc2ccccc2n1-c1nc(N2CCOCC2)nc(N2CCOCC2)n1 | 9.28% (active) | 2.81% (active) | -48% (active) | 10.5% | 4.05% (active) | 7.59% (active) | -41.8% (active) | -50% (active) | -17.9% (active) | -31% (active)
COc1cc2c(cc1OCCCCCN1CCN(c3ncnc4ccccc34)CC1)N=CC1CCCN1C2=O (stereo not given) | 0.198% (active) | 8.89% (active) | -50.2% (active) | 12.6% | 2.18% (active) | -38.6% (active) | -80.6% (active) | -90.4% (active) | -49.2% (active) | -14.6% (active)
CCNCCNc1cc(-c2ccc(Cl)c(Cl)c2)c(C#N)c2nc3ccccc3n12 | -84% (active) | -87.3% (active) | -88.4% (active) | -74.2% (active) | -95.5% (active) | -83% (active) | -93.5% (active) | -74.2% (active) | -93.4% (active) | -81% (active)
O=C(c1ccc(F)c(F)c1Nc1ccc(I)cc1F)N1CC(O)([C@@H]2CCCCN2)C1 | 25.6% | -18.5% (active) | 21.7% | 36.4% | 15.3% | 38.6% | -92.9% (active) | -5.75% (active) | -84.1% (active) | -1.76% (active)
O=C1CC(c2ccc3c(c2)OCO3)c2ncn(-c3ccc(Cl)cc3)c2N1 (stereo not given) | 24.2% | 10.9% | 30.1% | 47.8% | 21.9% | 45.1% | 24.8% | 34.4% | 51.7% | 55.4%
CC1CCC(n2cnc3c(Cl)ncnc32)O1 (stereo not given) | 103% | 110% | 91.9% | 82.3% | 102% | 89.6% | 91% | 104% | 87.1% | 109%
COC(=O)C1CCc2sc3ncnc(Nc4cn[nH]c4C(=O)Nc4ccc(CN5CCN(C)CC5)cc4)c3c21 (stereo not given) | 7.28% (active) | -0.301% (active) | -22.4% (active) | 21.6% | -24.2% (active) | 9.88% (active) | -59.3% (active) | 58.8% | 0.377% (active) | 23.5%
COc1ccc2c(CCCC(c3ccccc3)c3ccccc3)c3[n+](cc2c1OC)CCc1cc2c(cc1-3)OCO2 | 13.2% | -2.94% (active) | -19.1% (active) | -16.4% (active) | -76.2% (active) | -68.8% (active) | -100% (active) | -71.7% (active) | -100% (active) | -78.7% (active)
CC(C)CC(=O)Nc1n[nH]c2c1CN(C(=O)C1CCN(C)CC1)C2(C)C | 78.8% | -1.54% (active) | -19.8% (active) | 11.5% | 2.91% (active) | 16.1% | -35.7% (active) | -19.1% (active) | 9.19% (active) | 9.19% (active)
COC(=O)C1=C(C(=O)OC)C23C=C(C)C1C2=C(C)C1(CC1)[C@@](C)(O)C3=O (stereo not given in full) | 6.97% (active) | -0.501% (active) | -56.5% (active) | 7.17% (active) | 2.06% (active) | 11.5% | -75.7% (active) | -45.2% (active) | -14.3% (active) | -22.5% (active)
Nc1nc(=S)c2ncn(C3OC(COC(=O)c4ccc(Cl)cc4)C(OC(=O)c4ccc(Cl)cc4)C3OC(=O)c3ccc(Cl)cc3)c2[nH]1 (stereo not given) | 95.5% | 87.9% | 76.7% | 86.9% | 38% | 84.9% | 65.7% | 94.1% | 90.5% | 82.4%
NC[C@@](O)(c1ccc(Cl)cc1)c1ccc(-c2cn[nH]c2)cc1 | 9.55% (active) | 1.46% (active) | -6.12% (active) | 30.6% | 19.1% | 40.1% | 39.3% | -2.01% (active) | 7.1% (active) | 3.21% (active)
CCN(CC)CCNC(=O)c1c(C)[nH]c(/C=C2\C(=O)Nc3ccc(F)cc32)c1C | 11% | -53.9% (active) | 18.2% | 9.51% (active) | -79.3% (active) | 21.6% | -98% (active) | -63.6% (active) | -81.9% (active) | -69.1% (active)
